Measured values: PubChem BioAssay AID1159580 (chemical genetic matrix, 2015)
Values joined by “and” are separate entries in the source; they are usually repeats but may differ in a detail not shown here. Identical values can stand only once. About 2,000 (36%) of roughly 5,500 compounds were called active. Inconclusive results (about 18%) are left out. Rule as the data show it: active = normalized growth mostly below about 0.91 (no sharp cut-off); inconclusive = no clear call, values can overlap the other calls; inactive = mostly above about 0.92. This is one part of the list. Where a SMILES comes first, the peptide text is derived from it. Bridges are numbered along the chain shown (N, C = ends). [ ]: non-standard residue; d: D form. The star is where a group is joined. Heptanoyl(6-Me) = CC(C)CCCCC(=O)*; Dab = NCC[CH](N)C(=O)O

Test: chemical genetic growth profiling, strain panel (AID 1159580);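 also: tested at 20 µM; growth read once vehicle control cultures reached saturation at 30 °C; 1 = growth at the plate median or of vehicle wells; lower values mean less growth of the strain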
Details: S. cerevisiae deletion strains, growth OD
[1] = locus YHR030C, strain SLT2, active compounds read low
[2] = locus YJL095W, strain BCK1, active compounds read low
[3] = locus YJR066W, strain TOR1, active compounds read low
[4] = locus YLR113W, strain HOG1, active compounds read low
[5] = locus YNL183C, strain NPR1, active compounds read low
[6] = locus YOR231W, strain MKK1, active compounds read low
[7] = locus YPL256C, strain CLN2, active compounds read low

Measured: normalized growth

O=C1CC[C@]23C=CC(=O)NCCCCNCCCNC(=O)/C=C/c4ccc(c2c4)O[C@@H]3C1
active: locus YHR013C, strain ard1, active compounds read low 1.41 [resistant]
inactive: locus YAL021C, strain ccr4, active compounds read low 1.02 | locus YAL026C, strain drs2, active compounds read low 1.04 | locus YAL030W, strain snc1, active compounds read low 1.01 | locus YBL061C, strain skt5, active compounds read low 1.02 | locus YBR009C, strain hhf1, active compounds read low 1.03 | locus YBR021W, strain FUR4, active compounds read low 0.999 | locus YBR023C, strain chs3, active compounds read low 1.02 | locus YBR171W, strain sec66, active compounds read low 1.01 | locus YBR229C, strain ROT2, active compounds read low 1.01 | locus YBR231C, strain swc5, active compounds read low 1.01 | locus YBR279W, strain paf1, active compounds read low 1 | locus YCL011C, strain gbp2, active compounds read low 1 | locus YCL016C, strain dcc1, active compounds read low 1.03 | locus YCL029C, strain bik1, active compounds read low 0.997 | locus YCL061C, strain MRC1, active compounds read low 1 | locus YCL069W, strain vba3, active compounds read low 1.01 | locus YCR088W, strain abp1, active compounds read low 1.02 | locus YDL005C, strain med2, active compounds read low 1.02 | locus YDL035C, strain GPR1, active compounds read low 1.05 | locus YDL040C, strain nat1, active compounds read low 1 | locus YDL074C, strain BRE1, active compounds read low 1.05 | locus YDL101C, strain DUN1, active compounds read low 1 | locus YDL134C, strain PPH21, active compounds read low 0.954 | locus YDL185W, strain tfp1, active compounds read low 0.993 | locus YDL192W, strain arf1, active compounds read low 1.02 | locus YDR001C, strain nth1, active compounds read low 1.01 | locus YDR069C, strain doa4, active compounds read low 1.03 | locus YDR101C, strain arx1, active compounds read low 0.997 | locus YDR137W, strain rgp1, active compounds read low 0.993 | locus YDR150W, strain NUM1, active compounds read low 1.01 | locus YDR159W, strain sac3, active compounds read low 1.03 | locus YDR162C, strain NBP2, active compounds read low 1.02 | locus YDR195W, strain ref2 1.02 | locus YDR297W, strain sur2, active compounds read low 1.01 | locus YDR318W, strain mcm21, active compounds read low 1.01 | locus YDR334W, strain swr1, active compounds read low 1.01 | locus YDR335W, strain msn5, active compounds read low 1.03 | locus YDR388W, active compounds read low 0.993 | locus YDR392W, strain spt3, active compounds read low 1.01 | locus YDR502C, strain sam2, active compounds read low 0.963 | locus YEL003W, strain gim4, active compounds read low 1.01 | locus YEL037C, strain rad23, active compounds read low 1.02 | locus YEL061C, strain CIN8 (second series), active compounds read low 1.01 | locus YEL061C, strain CIN8, active compounds read low 1.01 | locus YER015W, strain faa2, active compounds read low 1.01 | locus YER016W, strain bim1, active compounds read low 1.02 | locus YER110C, active compounds read low 0.981 | locus YER111C, strain swi4, active compounds read low 1.01 | locus YER155C, strain BEM2 (second series), active compounds read low 1.01 | locus YER155C, strain BEM2, active compounds read low 1.01 | locus YER167W, strain BCK2, active compounds read low 1.02 | locus YFR010W, strain ubp6, active compounds read low 1.02 | locus YGL078C, strain dbp3, active compounds read low 0.987 | locus YGL086W, strain mad1, active compounds read low 0.99 | locus YGL167C, strain pmr1, active compounds read low 1.03 | locus YGL173C, strain kem1, active compounds read low 1.02 | locus YGL227W, strain vid30, active compounds read low 1.02 | locus YGL240W, strain doc1, active compounds read low 1.02 | locus YGL248W, strain PDE1, active compounds read low 1 | locus YGL253W, strain hxk2, active compounds read low 1.02 | locus YGR135W, strain pre9, active compounds read low 0.951 | locus YGR252W, strain gcn5, active compounds read low 0.903 | locus YHR027C, strain rpn1, active compounds read low 1 | [1] 1.05 | locus YHR079C, strain IRE1 (second series), active compounds read low 0.995 | locus YHR079C, strain IRE1, active compounds read low 1.04 | locus YHR094C, strain hxt1, active compounds read low 0.993 | locus YHR129C, strain ARP1, active compounds read low 1.01 | locus YHR142W, strain chs7, active compounds read low 1.01 | locus YHR200W, strain rpn10, active compounds read low 0.963 | locus YIL066C, strain RNR3, active compounds read low 1.04 | locus YIL073C, strain SPO22, active compounds read low 0.97 | locus YIL125W, strain kgd1, active compounds read low 0.988 | locus YIR030C, strain dcg1, active compounds read low 0.997 | locus YJL092W, strain hpr5, active compounds read low 1.01 | locus YJL095W, strain BCK1 (second series), active compounds read low 1.04 | [2] 1.01 and 1.04 | locus YJL115W, strain asf1, active compounds read low 1.02 | locus YJL129C, strain trk1, active compounds read low 1.01 | locus YJL134W, strain LCB3, active compounds read low 1.01 | locus YJL154C, strain vps35, active compounds read low 1.01 | locus YJL164C, strain tpk1, active compounds read low 0.974 | locus YJL166W, strain qcr8, active compounds read low 1.04 | locus YJL168C, strain set2, active compounds read low 1 | locus YJL187C, strain SWE1 (second series), active compounds read low 0.99 | locus YJR043C, strain POL32, active compounds read low 1.04 | [3] 0.98 | locus YKL009W, strain mrt4, active compounds read low 1.04 | locus YKL068W, active compounds read low 0.993 | locus YKL085W, strain MDH1 (second series), active compounds read low 0.997 | locus YKL085W, strain MDH1, active compounds read low 0.997 | locus YKL160W, strain elf1, active compounds read low 1.04 | locus YKR001C, strain vps1, active compounds read low 0.977 | locus YKR026C, strain gcn3, active compounds read low 1.01 | locus YKR091W, strain srl3, active compounds read low 1.01 | locus YLL001W, strain dnm1, active compounds read low 0.965 | locus YLL026W, active compounds read low 1.01 | locus YLL041C, strain sdh2, active compounds read low 1.01 | locus YLR027C, strain aat2, active compounds read low 1.01 | locus YLR039C, strain RIC1, active compounds read low 1.08 | locus YLR058C, strain SHM2, active compounds read low 1.01 | locus YLR102C, strain apc9, active compounds read low 0.985 | [4] 0.962 | locus YLR221C, strain rsa3, active compounds read low 1.01 | locus YLR258W, strain gsy2, active compounds read low 1.01 | locus YLR262C, strain YPT6 (second series), active compounds read low 1 | locus YLR268W, strain sec22, active compounds read low 1.01 | locus YLR320W, strain mms22, active compounds read low 1.04 | locus YLR330W, strain CHS5, active compounds read low 1.01 | locus YLR342W, strain FKS1 (second series), active compounds read low 1.04 | locus YLR342W, strain FKS1, active compounds read low 1 | locus YLR357W, strain rsc2, active compounds read low 1.01 | locus YLR370C, strain arc18, active compounds read low 1.02 | locus YLR371W, strain rom2, active compounds read low 1 | locus YLR384C, strain iki3, active compounds read low 1 | locus YLR418C, strain cdc73, active compounds read low 0.959 | locus YML016C, strain PPZ1, active compounds read low 1.01 | locus YML032C, strain rad52, active compounds read low 0.993 | locus YML120C, strain ndi1, active compounds read low 0.993 | locus YML124C, strain tub3, active compounds read low 0.988 | locus YMR058W, strain fet3, active compounds read low 1.02 | locus YMR078C, strain ctf18, active compounds read low 0.986 | locus YMR125W, strain sto1, active compounds read low 1 | locus YMR129W, active compounds read low 1 | locus YMR205C, strain PFK2, active compounds read low 1.01 | locus YMR223W, strain ubp8, active compounds read low 0.969 | locus YMR231W, strain pep5, active compounds read low 1.02 | locus YMR307W, strain GAS1, active compounds read low 1.05 | locus YNL067W, strain RPL9B, active compounds read low 0.976 | locus YNL071W, strain lat1, active compounds read low 1.02 | locus YNL153C, strain GIM3, active compounds read low 0.996 | [5] 0.99 | locus YNL209W, strain ssb2, active compounds read low 1.01 | locus YNL233W, strain BNI4, active compounds read low 0.998 | locus YNL248C, strain rpa49, active compounds read low 1.03 | locus YNL250W, strain rad50, active compounds read low 0.959 | locus YNL271C, strain bni1, active compounds read low 0.999 | locus YNL298W, strain CLA4, active compounds read low 0.997 | locus YNL307C, strain MCK1, active compounds read low 0.983 | locus YNL322C, strain KRE1 (second series), active compounds read low 1.01 | locus YNL322C, strain KRE1, active compounds read low 1.01 | locus YNR049C, strain mso1, active compounds read low 1.03 | locus YNR052C, strain pop2, active compounds read low 0.972 | locus YOL006C, strain TOP1, active compounds read low 1.09 | locus YOL012C, strain htz1 0.612 | locus YOL147C, strain pex11, active compounds read low 0.99 | locus YOR001W, strain rrp6, active compounds read low 1.03 | locus YOR061W, strain CKA2, active compounds read low 1.02 | locus YOR069W, strain VPS5, active compounds read low 1 | locus YOR070C, strain gyp1, active compounds read low 1.02 | locus YOR080W, strain dia2, active compounds read low 1.01 | locus YOR083W, strain WHI5, active compounds read low 1.01 | locus YOR106W, strain vam3, active compounds read low 1.01 | locus YOR136W, strain idh2, active compounds read low 0.979 | locus YOR144C, strain elg1, active compounds read low 0.987 | locus YOR184W, strain ser1, active compounds read low 1.03 | [6] 1.03 | locus YOR265W, strain rbl2, active compounds read low 0.991 | locus YOR270C, strain vph1, active compounds read low 1.07 | locus YOR290C, strain snf2, active compounds read low 1.01 | locus YOR316C, strain cot1, active compounds read low 0.984 | locus YPL051W, strain arl3, active compounds read low 1.02 | locus YPL055C, strain LGE1, active compounds read low 1.04 | locus YPL078C, strain atp4, active compounds read low 1.01 | locus YPL106C, strain sse1, active compounds read low 1.06 | locus YPL240C, strain hsp82, active compounds read low 1.01 | locus YPL241C, strain CIN2, active compounds read low 1.01 | [7] 1.05 | locus YPR119W, strain clb2, active compounds read low 0.992 | locus YPR141C, strain kar3, active compounds read low 0.993 | locus YPR163C, strain tif3, active compounds read low 0.99 | locus YPR167C, strain met16, active compounds read low 0.985 | strain wtn01, active compounds read low 0.99

CCC(C)C1NC(=O)C(CCN)NC(=O)C(NC(=O)C(CCN)NC(=O)C(NC(=O)C(CCN)NC(=O)CCCCC(C)C)C(C)O)CCNC(=O)C(C(C)O)NC(=O)C(CCN)NC(=O)C(CCN)NC(=O)C(C(C)CC)NC1=O (stereo unspecified) ({Heptanoyl(6-Me)}-[Dab]T[Dab][Dab][Dab]II[Dab][Dab]T; lactam 4-C; configuration not given here)
inactive: [1] 0.976 | [2] 0.985 | [3] 0.95 | [4] 0.967 | [5] 0.944 | [6] 0.971 | [7] 0.973
